The nature of experiment [1]: A CellTox Green Cytotoxicity Assay to monitor cytotoxicity in HEK293 cells - 32 hour (AID 1224881). Note: nearly all actives have a fitted effect of over 40% in size. The method in brief:
(§1)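 HEK293 cells, 600/well, were preincubated 5 hours and then exposed to compounds at 37 C for up to 40 hours. A cell-impermeant cyanine dye staining dead-cell DNA was read by fluorescence at 0, 8, 16, 24, 32 and 40 h time points.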

Experiment [2] can be described thus: A CellTox Green Cytotoxicity Assay to monitor cytotoxicity in HepG2 cells - 0 hour (AID 1224882). Note: nearly all actives have a fitted effect of over 35% in size. The method in brief: (§2)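 HepG2 cells, 600/well, preincubated 5 h with CellTox Green dye, then exposed to Tox21 compounds in DMSO at 37 C for up to 40 h. Dead-cell DNA fluorescence read at the indicated time point.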
Experiment [3] can be described thus: A CellTox Green Cytotoxicity Assay to monitor cytotoxicity in HepG2 cells - 32 hour (AID 1224883). Note: nearly all actives have a fitted effect of over 50% in size. The essentials:
as §2

Experiment [4] is described as follows: A CellTox Green Cytotoxicity Assay to monitor cytotoxicity in HEK293 cells - 8 hour (AID 1224884). Note: nearly all actives have a fitted effect of over 35% in size. The method in brief: as §1
Experiment [5] is described as follows: qHTS RealTime-Glo MT Cell Viability Assay in HepG2 cells - 16 hour (AID 1224885). Note: nearly all actives have a fitted effect of over 50% in size. The essentials: (§3)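 qHTS, HepG2, 600 cells/well, RealTime-Glo (NanoLuc + prosubstrate) added with cells; 5 h preincubation; DMSO compound addition; 37 C; luminescence at 0/8/16/24/32/40 h.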
(In qHTS, concentration-response curves come from the screen itself.)

Experiment [6] can be described thus: qHTS RealTime-Glo MT Cell Viability Assay in HEK293 cells - 24 hour (AID 1224886). Note: top concentration of the series differs between compounds; nearly all actives have a fitted effect of over 50% in size. The essentials: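 Assay medium contained NanoLuc luciferase plus cell-permeant prosubstrate, added with HEK293 cells at 600 cells/well. After 5 h at 37 C/5% CO2 compounds were added; plates stayed at 37 C for 40 h with serial luminescence reads.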
The nature of experiment [7]: qHTS RealTime-Glo MT Cell Viability Assay in HEK293 cells - 8 hour (AID 1224887). Note: top concentration of the series differs between compounds; nearly all actives have a fitted effect of over 50% in size. The method in brief:
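600 cells/well were plated with the nonlytic NanoLuc/prosubstrate reagent, pre-incubated 5 h, then given 23 nL of compound in DMSO. Incubation at 37 C for 40 h, with luminescence from viable-cell-reduced substrate read repeatedly from 0 h.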

Experiment [8] in a line: A CellTox Green Cytotoxicity Assay to monitor cytotoxicity in HEK293 cells - 16 hour (AID 1224888). Note: nearly all actives have a fitted effect of over 35% in size. The essentials:
as §1

The nature of experiment [9]: qHTS RealTime-Glo MT Cell Viability Assay in HepG2 cells - 0 hour (AID 1224889). Note: nearly all actives have a fitted effect of over 50% in size. The essentials:
as §3

Experiment [10] is described as follows: A CellTox Green Cytotoxicity Assay to monitor cytotoxicity in HepG2 cells - 8 hour (AID 1224890). Note: nearly all actives have a fitted effect of over 45% in size. The method in brief: as §2
A short description of experiment [11]: qHTS assay to identify small molecule antagonists of the estrogen receptor alpha (ER-alpha) signaling pathway using the BG1 cell line in the presence of 0.1 nM 17-beta-estradiol - cell viability counter screen (AID 1259241). Note: nearly all actives have a fitted effect of over 40% in size. The essentials:
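Viability in VM7Luc4E2 cells after 22 hr compound exposure under 0.1 nM 17beta-estradiol stimulation, by CellTiter-Fluor.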

Experiment [12] is described as follows: qHTS assay to identify small molecule antagonists of the androgen receptor (AR) signaling pathway using the MDA cell line in the presence of 0.5 nM R1881 - cell viability counter screen (AID 1259242). Note: nearly all actives have a fitted effect of over 45% in size. The essentials:
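MDA-kb2 cells (MMTV-luciferase, AR/GR responsive) were treated with compounds plus 0.5 nM R1881 (final) for 16 hr at 37C, 0% CO2. Viability was then read in the same wells as live-cell protease fluorescence (CellTiter-Fluor, 30 min).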

The nature of experiment [13]: qHTS assay to identify small molecule HDAC inhibitors (AID 1259364). Note: top concentration of the series differs between compounds; nearly all actives have a fitted effect of over 45% in size. The essentials: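 Wild-type HCT-116 cells, plated overnight at 37 C, exposed to compounds 2 hr at 37 C; luminogenic HDAC-Glo substrate then added 30 min at room temperature. Luminescence reports relative endogenous class I/II HDAC activity.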
The nature of experiment [14]: qHTS assay to identify small molecule HDAC inhibitors - cell viability counter screen (AID 1259365). The method in brief: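 Cytotoxicity was gauged in wild-type HCT-116 cells after a brief 2hr treatment with DMSO-dissolved compounds at 37C and 5% CO2, using CellTiter-Glo luminescence developed for 30min at room temperature.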
Experiment [15] can be described thus: qHTS assay to identify small molecule agonists of the sonic hedgehog signaling (Shh) pathway - cell viability counter screen (AID 1259366). Note: nearly all actives have a fitted effect of over 50% in size. Note: potency is the fitted concentration of half-maximal effect. The method in brief: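 Stable Gli1-Luc NIH/3T3 clone, 2,000 cells/well. Compound exposure 24hr at 37C. Read-out: CellTiter-Fluor fluorescence.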
A short description of experiment [16]: qHTS assay to identify small molecule antagonists of the sonic hedgehog signaling (Shh) pathway - cell viability counter screen (AID 1259367). Note: nearly all actives have a fitted effect of over 55% in size. The essentials:
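Seed 3T3 Gli1-Luc cells at 2,000 per well; incubate 4 hr; add compound in DMSO, then conditioned medium; incubate at 37C with 5% CO2; add CellTiter-Fluor after 23 hr; read fluorescence 1 hr later.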

Experiment [17] is described as follows: qHTS assay to identify small molecule phospholipidosis (PLD) inducers (AID 1259344; active = well fitted curve in the direction sought with a large enough effect; an effect the other way counts as inactive or inconclusive). The essentials: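 Quantitative HTS in HepG2: compound plus LipidTOX Red dye for 24 h, paraformaldehyde fixation with Hoechst 33342, widefield high-content imaging; amiodarone as positive and DMSO as negative control.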
Experiment [18] has as its target Estrogen receptor (Homo sapiens) (UniProt P03372). Description: qHTS assay to identify small molecule antagonists of the estrogen receptor alpha (ER-alpha) signaling pathway using the BG1 cell line in the presence of 0.1 nM 17-beta-estradiol (AID 1259244). Note: nearly all actives have a fitted effect of over 50% in size. The essentials:
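VM7Luc4E2 cells (endogenous full-length ER-alpha, 4×ERE-luciferase), kept 5 days in phenol red-free, charcoal-stripped FBS medium; 4,000 cells/well. Compounds added with 0.1 nM (final) 17beta-estradiol, 22 hr at 37C; luminescence read with ONE-Glo after 30 min.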

The structures appear in SMILES notation. A number with no mark means an inactive call. Records with an inconclusive call do not appear. Active and inactive are the calls of the source. Unless noted, calls come from the whole dose curve; as a rule, active = well fitted curve in the direction sought with a large enough effect in the repeat runs; inconclusive = weak or mixed curves; inactive = no such curve, though single readings can be large; an effect the other way counts as inactive or inconclusive.
% is set by controls: 0 for no effect and ±100 for the full control effect.

Chain of Estrogen receptor (Homo sapiens) (P03372 whole entry, looked up): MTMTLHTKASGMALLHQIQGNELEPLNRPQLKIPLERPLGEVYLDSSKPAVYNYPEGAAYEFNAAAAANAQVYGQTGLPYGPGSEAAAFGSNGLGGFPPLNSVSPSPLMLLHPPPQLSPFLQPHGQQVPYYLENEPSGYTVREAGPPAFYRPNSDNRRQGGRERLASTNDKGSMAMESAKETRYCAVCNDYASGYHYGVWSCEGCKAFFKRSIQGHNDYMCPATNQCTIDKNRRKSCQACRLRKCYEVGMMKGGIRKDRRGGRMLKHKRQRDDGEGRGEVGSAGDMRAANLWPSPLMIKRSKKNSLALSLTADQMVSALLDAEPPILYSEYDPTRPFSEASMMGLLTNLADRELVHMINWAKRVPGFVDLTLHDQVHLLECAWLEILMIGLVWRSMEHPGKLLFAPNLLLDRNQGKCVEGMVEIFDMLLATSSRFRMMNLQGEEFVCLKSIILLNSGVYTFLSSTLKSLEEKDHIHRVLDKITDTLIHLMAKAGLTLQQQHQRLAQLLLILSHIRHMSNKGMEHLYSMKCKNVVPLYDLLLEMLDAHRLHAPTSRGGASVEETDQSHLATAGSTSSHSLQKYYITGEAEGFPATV

With `CCCCCCC1CCOC1=O` (stereo unspecified), the Potency result in experiment [1], in [3], in [4], in experiment [5], in [6] and in experiment [7] was “inactive” in each case. For the same molecule, the Potency result in experiment [8], in experiment [10], in experiment [12], in experiment [13], in experiment [15] and in [16] was “inactive” in each case. The molecule was called inactive in experiment [2], in experiment [9], in experiment [11] and in [14].

In the case of `CCC(=O)c1ccc(Cl)cc1`, the Potency entry in experiment [1], in experiment [3], in experiment [4], in experiment [5], in experiment [6] and in experiment [8] was “inactive” each time. Moreover, the Potency entry in experiment [10], in [12], in [13], in experiment [15] and in [16] was “inactive” each time. Further, the outcome in experiment [9], in experiment [11] and in experiment [14] was inactive.

Take `Oc1ccc2c3c1O[C@H]1[C@@H](O)C=C[C@H]4[C@@H](C2)NCC[C@@]341`: the Potency entry in experiment [1], in experiment [4], in experiment [5], in [6], in experiment [7] and in experiment [8] was “inactive” in each case. Besides, the Potency result in experiment [10], in [12], in experiment [17] and in [13] was “inactive” in each case. In addition, the molecule was classed as inactive in [9] and in [11]. The Potency in [15] was 28.1 µM (active).

In the case of `C=C1C[C@@H]2[C@H](CC[C@]3(C)C(=O)CC[C@@H]23)[C@@]2(C)C=CC(=O)C=C12`, the Potency entry in experiment [1], in experiment [3], in experiment [4], in [5], in experiment [7] and in experiment [8] was “inactive” throughout. The Potency result in [10], in experiment [12], in experiment [18], in experiment [17], in experiment [15] and in experiment [16] was “inactive” in each case. For the same molecule, the molecule was classed as inactive in experiment [2], in [11] and in experiment [14].

Take `O=CCCl`: the Potency entry in [1], in [3], in experiment [4], in experiment [5], in experiment [6] and in [7] was “inactive” in each case. For the same molecule, the Potency entry in [8], in experiment [10], in experiment [12], in [18], in experiment [13] and in [15] was “inactive” throughout. In addition, the Potency result in experiment [16] was “inactive”. In addition, the result in experiment [2], in [9] and in experiment [14] was inactive.

As for `Cc1ccc(-c2nc3ccc(C)cn3c2CC(=O)N(C)C)cc1`, the Potency entry in experiment [1], in [3], in experiment [4], in experiment [5], in experiment [7] and in experiment [8] was “inactive” each time. Further, the Potency entry in experiment [10], in experiment [12], in experiment [18], in experiment [17] and in experiment [13] was “inactive” in each case. The molecule was classed as inactive in experiment [2], in experiment [9] and in experiment [11].

As to `O=P(O)(O)CN(CP(=O)(O)O)CP(=O)(O)O`, the cytotoxicity increase is 21.6% [at 15.8 µM] in [1] and 30% [at 15.8 µM] in experiment [4]. In addition, the molecule was called inactive in experiment [2], in experiment [9] and in experiment [14]. Further, the Potency entry in experiment [3], in experiment [5], in experiment [10], in experiment [12], in experiment [15] and in experiment [16] was “inactive” in each case. For the same molecule, the activity change in [8] is 27.1% [at 15.8 µM, stronger effect = higher value].

Take `C#CC(C)(C)O`: the Potency entry in experiment [1], in experiment [3], in experiment [4], in experiment [5], in experiment [7] and in experiment [8] was “inactive” throughout. The Potency entry in experiment [10], in experiment [12], in experiment [13], in experiment [15] and in experiment [16] was “inactive” in each case. In experiment [9], the molecule was called inactive.

On to `Cc1cc(OC(=O)N(C)C)nn1C(=O)N(C)C`, for which the Potency entry in experiment [1], in experiment [4], in [5], in experiment [6], in experiment [7] and in [8] was “inactive” each time. Further, the Potency result in experiment [10], in [12], in [13], in [15] and in experiment [16] was “inactive” in each case. Further, the molecule was called inactive in experiment [2], in [9], in experiment [11] and in experiment [14].

With `NCCOS(=O)(=O)O`, the Potency result in experiment [1], in experiment [3], in [4], in experiment [5], in experiment [6] and in [7] was “inactive” each time. For the same molecule, the Potency entry in experiment [8], in experiment [10], in experiment [12], in experiment [18], in [13] and in experiment [15] was “inactive” throughout. Also, in experiment [16], the Potency result is “inactive”. For the same molecule, the outcome in [9] and in [11] was inactive.

Consider `Cc1ccc2c(c1)C1CN(C)CCC1N2` (stereo unspecified), for which the cytotoxicity increase in experiment [1] was -4.65% [at 15.8 µM]; in [4] it was -1.28% [at 15.8 µM]; in experiment [10], 11.9% [at 15.8 µM]. In experiment [2], the cytotoxicity was -0.534% [at 15.8 µM]. The activity change, negative = cytotoxic in experiment [5] was -6.11% [at 15.8 µM]. Besides, the activity change, negative = cytotoxicity in [7] was 1.42% [at 15.8 µM]; in [9] it was -0.0575% [at 15.8 µM]; in experiment [11], -3.08% [at 19 µM]; in experiment [14], 1.1% [at 19 µM]. The activity change in experiment [8] was -0.0479% [at 15.8 µM, stronger effect = higher value]. Also, the figures for the viability change, negative = cytotoxic in [12], in experiment [15] and in experiment [16] were -1.32% [at 19 µM], -5.79% [at 19 µM] and 5.33% [at 19 µM], respectively. Besides, the activity change, negative = inhibition in experiment [18] was -0.7% [at 19 µM]; in experiment [13], -0.403% [at 19 µM]. Besides, in [17], the Potency result is “inactive”.

Regarding `CC(C)(N)Cc1ccc(Cl)cc1`, the Potency result in experiment [1], in experiment [3], in [4], in [5], in experiment [6] and in experiment [7] was “inactive” throughout. Also, the Potency entry in [8], in [10], in experiment [12], in [17], in experiment [15] and in [16] was “inactive” in each case. For the same molecule, the molecule was called inactive in [2], in [9] and in experiment [11].

For the molecule `CCCCS(=O)(=O)Cl`, the Potency entry in experiment [1], in experiment [3], in experiment [4], in experiment [5], in [6] and in experiment [7] was “inactive” throughout. The Potency result in experiment [8], in experiment [10], in experiment [12], in experiment [13], in [15] and in experiment [16] was “inactive” each time. Also, the outcome in experiment [2] and in [9] was inactive.

As to `COC(=O)c1ccccc1CS(=O)(=O)NC(=O)Nc1nc(OC)cc(OC)n1`, the Potency result in experiment [1], in [3], in experiment [4], in [5], in experiment [6] and in experiment [7] was “inactive” throughout. For the same molecule, the Potency result in [8], in experiment [10], in experiment [12], in experiment [15] and in experiment [16] was “inactive” in each case. Besides, the call in experiment [2], in [9] and in experiment [11] was inactive.

The values are drawn from PubChem BioAssay (Tox21).
